A selection: hits, their analogues and other compounds. The true share with any hit is near 3.6%.
TDP-43 yeast inh: qHTS of TDP-43 Inhibitors. TDP-43 expressing yeast growth rescue, BacTiter-Glo, 24 h. Potency, µM (titrated, usually from 46.1 µM), hits mostly activators. 410,000 tested, 1.8% active. AID 652104, 2013; further: nearly all actives have a fitted effect of over 50% in size
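Growth rescue of TDP-43-toxic yeast measured as ATP luminescence (BacTiter-Glo). Cells grown to mid-log in raffinose, induced in galactose at OD600=0.02, exposed to compound 24 hr at 30 deg C.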
Mm-Cpn inhibitor: Inhibitors of TCP-1 ring complex (TRiC) of Methanococcus maripaludis (MmCpn): qHTS; 330,000 tested, 0.031% active; purified Mm-Cpn ATPase, ADP Transcreener TR-FRET; Potency, µM (series often up to 76.9 µM), usual class: inhibitors; AID 504842, 2011; further: nearly all actives have a fitted effect of over 80% in size
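ATP (10 uM final) was added to archaeal chaperonin (25 nM final) after 10 min exposure to test compound at 37°C; after 30 min further incubation, ADP was detected by competitive TR-FRET.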
aSyn rescue: qHTS of alpha-syn Inhibitors; Potency, µM (doses to about 46.1 µM), hits mostly activators; Yeast expressing alpha-synuclein, growth rescue, BacTiter-Glo, 24 h; AID 652106, 2013; 370,000 tested, 0.14% active; further: nearly all actives have a fitted effect of over 65% in size
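Rescue of yeast growth: cells expressing toxic alpha-synuclein, induced in galactose at OD600 0.02, incubated with compound 24 h at 30 C. ATP luminescence quantified growth; inhibitors of toxicity appear as activators.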
ClpP mod: qHTS Assay for Activators of ClpP | ATP-dependent Clp protease proteolytic subunit (Bacillus subtilis (strain 168)), P80244 | purified B. subtilis ClpP, FRET peptide cleavage, 20 min | Potency, µM (titrated, usually from 57.5 µM) | 340,000 tested, 1.9% active; active means well fitted falling curve with a large enough effect; inconclusive means small, poorly fitted or top-dose-only effect; inactive means no such curve, though single readings can be large or run the other way; further: the source files actives as falling curves though it sought activators and does not explain the sign; nearly all actives have a fitted effect of over 65% in size
Target sequence (P80244 whole entry, looked up): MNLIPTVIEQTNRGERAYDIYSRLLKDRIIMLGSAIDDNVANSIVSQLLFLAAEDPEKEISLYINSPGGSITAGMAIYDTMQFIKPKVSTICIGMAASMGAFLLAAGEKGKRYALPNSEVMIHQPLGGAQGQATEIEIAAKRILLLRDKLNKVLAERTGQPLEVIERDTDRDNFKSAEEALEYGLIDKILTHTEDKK
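Purified B. subtilis ClpP, 10 microg/mL final in Tris/HCl pH8 with KCl, BSA, glycerol and Tween-20, cleaved an Abz/nitrotyrosine-quenched decapeptide. Fluorescence (ex 320, em 430) was read at 0 and 20 min at room temperature. Delta was normalized to 5.8 microM ADEP and DMSO/no-enzyme controls.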
Abeta yeast res: qHTS for compounds that reverse cellular toxicity of Amyloid beta (A-beta) peptide in yeast: Primary Screen. yeast expressing A-beta42, growth rescue, OD600, 48 h; response scale: 0% DMSO, 100% iron-clioquinol control. Potency, µM (highest dose often 46.1 µM), most hits filed as activators. 410,000 tested, 0.063% active. AID 1347071, 2019; further: nearly all actives have a fitted effect of over 55% in size
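Yeast growth medium received pinned compounds, then yeast cells expressing toxic A-beta were added; plates incubated at 30 C for 48 hr. Growth read as absorbance at 600 nm, normalized to DMSO and equimolar FeCl3 plus clioquinol controls.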
FUS suppressor: qHTS for Suppressors of FUS Proteinopathy: Primary screen using FUS-linked yeast assay | 390,000 tested, 0.24% active | S. cerevisiae FUS-expressing, growth rescue, OD600, 24 h | Potency, µM (doses to about 76.6 µM), hits mostly activators; further: nearly all actives have a fitted effect of over 55% in size
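Steps: raffinose overnight preculture; dilution to OD 0.005 in 2% galactose minimal medium; compound addition (concentration series); 24hr at 30C, 99% humidity; absorbance read at 600 nm.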
Each line names hits and unclear results; the compound was inactive in the other large screens; ! = not active in a repeat. Unless noted, the call rests on the fitted dose curve; in most records, active means well fitted curve in the direction sought with a large enough effect; inconclusive means small, poorly fitted or top-dose-only effect, or another doubt; inactive means no such curve, though single readings can be large; an effect the other way counts as inactive or inconclusive.

CC(=O)CCc1ccc(Oc2nc(-c3cccnc3)nc3ccccc23)cc1	TDP-43 yeast inh 14µM
Cc1ccc(NC(=O)CSc2nc3ccccc3nc2N2CCOCC2)cc1	TDP-43 yeast inh inconclusive, ClpP mod inconclusive, FUS suppressor 32µM!
Cc1ccc(NC(=O)CSc2nc3ccccc3nc2N2CCOCC2)c(C)c1	none
CCCn1c(=NC(=O)c2ccco2)c(C(=O)OCC)cc2c(=O)n3ccccc3nc21	ClpP mod 18µM
COc1ccc(S(=O)(=O)N2CCCCC2)cc1NC(=O)COC(=O)c1ccco1	none (no result: FUS suppressor)
O=C(NCCc1ccccc1)c1c(O)c2ccccc2[nH]c1=O	none (no result: ClpP mod)
Cc1ccccc1-c1nc2c(=O)n(C)c(=O)nc-2n(C)n1	none (no result: TDP-43 yeast inh, Mm-Cpn inhibitor, Abeta yeast res, FUS suppressor)
O=C(Cc1ccccc1)NCc1ccc2c(c1)OCO2	FUS suppressor inconclusive
COc1cccc(-c2cc3nc(NCc4cccnc4)n(C)c(=O)c3s2)c1	none (no result: Mm-Cpn inhibitor)
CCOC(=O)N1CCN(c2ncc3c(n2)CC(c2ccc(Cl)cc2)CC3=O)CC1 (centres undefined)	TDP-43 yeast inh 13µM (no result: Mm-Cpn inhibitor)
N#Cc1nc(COc2ccc(Cl)cc2)oc1N1CCN(Cc2ccccc2)CC1	ClpP mod 28.2µM
COc1cc2[nH]c(=O)c(C(=O)NCc3ccc(F)cc3)c(O)c2cc1OC	none
Cc1ccc(C(=O)NNC(=O)Cn2ccc(C(F)(F)F)n2)o1	ClpP mod 25.1µM
COc1cccc(C(c2sc3nc(-c4ccco4)nn3c2O)N2CCN(c3ccccc3F)CC2)c1 (centres undefined)	TDP-43 yeast inh 11µM, FUS suppressor 8.9µM (no result: Mm-Cpn inhibitor, aSyn rescue)
N[C@H](C(=O)O)[C@H](Cc1ccccc1)C(=O)O	none (no result: TDP-43 yeast inh, Mm-Cpn inhibitor, ClpP mod, Abeta yeast res, FUS suppressor)
Cc1ccc(N(C)S(=O)(=O)c2ccc3[nH]cc(C(=O)NCCCN4CCOCC4)c(=O)c3c2)cc1C	none
CCc1ccc(S(=O)(=O)NCc2nc3cccnc3n2Cc2cccc(OC)c2)cc1	FUS suppressor inconclusive (no result: Mm-Cpn inhibitor, aSyn rescue)
CCOc1cc(CNC(=O)c2ccc(NC(=O)c3nsc4ccccc34)cc2)ccc1OC	none (no result: Mm-Cpn inhibitor, aSyn rescue)
CC(C)Cn1c(-c2ccc(Br)cc2)c[nH]c1=S	Abeta yeast res 3.2µM (no result: ClpP mod)
Cc1ncoc1C(=O)N1CCCC(C(=O)c2ccc(Oc3ccccc3)cc2)C1 (centres undefined)	none (no result: ClpP mod)
CC(=O)Nc1ccc(Nc2cc(C)nc3c(-c4ccc(Cl)cc4)c(C)nn23)cc1	ClpP mod 28µM
COc1ccc(-c2c3c(=O)n(C)c(=O)n(C)c3cn2-c2cc(OC)ccc2OC)cc1	ClpP mod 28.2µM, FUS suppressor inconclusive
Cc1cccc(NC(=S)NCCc2ccccc2)c1C	TDP-43 yeast inh 18µM
CCC(=O)Nc1nc2nc(-c3ccccc3)cc(-c3ccccc3)n2n1	none
CCc1nn2c(=O)cc(COC(=O)c3cccc(NC(=O)COc4ccccc4)c3)nc2s1	none (no result: Mm-Cpn inhibitor, aSyn rescue)
COc1ccc(C2=C(N3CCN(c4cccc(C)c4C)CC3)c3ccccc3C2=O)cc1	none (no result: Mm-Cpn inhibitor, aSyn rescue)
Cn1cnc2c1c(=O)n(Cc1ccccc1)c(=O)n2C	none
COc1ccc(-n2c(=O)/c(=C\c3cccs3)s/c2=C(/C#N)C(=O)N2CCN(C)CC2)cc1	ClpP mod 31.6µM
Cc1ccc(N(C)C(=O)c2ccc3c(Cl)c4c(nc3c2)CCC4)cc1C	TDP-43 yeast inh 25µM, aSyn rescue inconclusive, FUS suppressor inconclusive
COc1ccc(C(=O)CSc2nc3ccccc3n2CC(=O)NC(C)(C)C)cc1	aSyn rescue 14µM
Cc1nc([N+](=O)[O-])cn1CC(=O)c1ccc2c(c1)OCCO2	none (no result: TDP-43 yeast inh, Mm-Cpn inhibitor, Abeta yeast res, FUS suppressor)
CCOC(=O)C1CCN(S(=O)(=O)c2ccc(OC)c(OC)c2)CC1	none

Assay outcomes deposited in PubChem by National Center for Advancing Translational Sciences (NCATS).
